Assay results: PubChem BioAssay (EPA / NIEHS)
“And” between values parts separate entries of the source, which are not always exact repeats. Identical values can stand only once. Where a structure was tested more than once in an assay, its records may differ in their call. The source made the active and inactive calls. Rule for the calls: active = hit-call score of the fitted dose curve at least 0.9, where 1 is the maximum; inactive = score below 0.9.

How the values were obtained:
[1] = read-out: Interleukin-1 alpha (IL1a), IL1A (gene 3552); assay: BSK_KF3CT_IL1a: BioMAP Diversity Plus: KF3CT Assay for Interleukin-1 alpha (IL1a) Biomarker Activity (AID 2283070); settings: primary human keratinocytes with fibroblasts; actives raise or lower the signal
How it was run: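 Chemicals were dosed onto co-cultured human keratinocytes and foreskin fibroblasts, IL-1a was quantified by ELISA at 24 h, and activity was fitted in both directions relative to DMSO controls.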

[2] = read-out: TIMP metallopeptidase inhibitor 2 (TIMP2), TIMP2 (gene 7077); assay: BSK_KF3CT_TIMP2: BioMAP Diversity Plus: KF3CT Assay for TIMP metallopeptidase inhibitor 2 (TIMP2) Biomarker Activity (AID 2283071); settings: primary human keratinocytes with fibroblasts; actives raise or lower the signal
How it was run: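 Human primary keratinocyte/foreskin fibroblast co-culture dosed with chemical and sampled at 24 h. TIMP-2 levels quantified by ELISA; bidirectional fitting against DMSO negative control as baseline.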

[3] = read-out: C-C motif chemokine 2 (Homo sapiens) (UniProt P13500); assay: BSK_KF3CT_MCP1: BioMAP Diversity Plus: KF3CT Assay for Monocyte Chemoattractant Protein 1 (MCP1/CCL2) Biomarker Activity (AID 2283073); settings: primary human keratinocytes with fibroblasts; actives raise or lower the signal
How it was run: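 ELISA readout of MCP-1 after 24 h chemical dosing of a human skin primary co-culture of keratinocytes and foreskin fibroblasts. Activity was fitted in both directions against DMSO.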

[4] = read-out: Matrix Metallopeptidase 9 (MMP9), MMP9 (gene 4318); assay: BSK_KF3CT_MMP9: BioMAP Diversity Plus: KF3CT Assay for Matrix Metallopeptidase 9 (MMP9) Biomarker Activity (AID 2283074); settings: primary human keratinocytes with fibroblasts; actives raise or lower the signal;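 for AC50: MMP9 protein level quantified by ELISA in the co-culture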
How it was run: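 Human keratinocyte/foreskin fibroblast co-culture; compound added; 24 h; MMP-9 by ELISA; bidirectional fit vs DMSO baseline.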

[5] = read-out: urokinase plasminogen activator (uPA), PLAU (gene 5328); assay: BSK_KF3CT_uPA: BioMAP Diversity Plus: KF3CT Assay for urokinase plasminogen activator (uPA) Biomarker Activity (AID 2283075); settings: primary human keratinocytes with fibroblasts; actives raise or lower the signal
How it was run: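 ELISA readout of uPA, analyzed for signal gain or loss relative to DMSO, from a human primary keratinocyte–foreskin fibroblast co-culture measured 24 h after chemical treatment.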

[6] = read-out: CD40, CD40 (gene 958); assay: BSK_LPS_CD40: BioMAP Diversity Plus: LPS Assay for CD40 Biomarker Activity (AID 2283076); settings: primary human HUVEC with PBMC; actives raise or lower the signal
How it was run: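 Cells were dosed, incubated 24 h, then assayed for CD40 by ELISA. Gain or loss of signal was analysed relative to DMSO controls. The culture paired human umbilical vein endothelium with peripheral blood mononuclear cells.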

[7] = read-out: E-selectin (Homo sapiens) (UniProt P16581); assay: BSK_LPS_Eselectin: BioMAP Diversity Plus: LPS Assay for Eselectin Biomarker Activity (AID 2283077); settings: primary human HUVEC with PBMC; actives raise or lower the signal
How it was run: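 Primary human vascular co-culture (endothelium plus PBMC) was dosed with chemical, then E-selectin quantified by ELISA at 24 h. Endpoint values derive from bidirectional curve fitting relative to DMSO.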

[8] = read-out: Interleukin-8 (IL8), CXCL8 (gene 3576); assay: BSK_LPS_IL8: BioMAP Diversity Plus: LPS Assay for Interleukin-8 (IL8) Biomarker Activity (AID 2283078); settings: primary human HUVEC with PBMC; actives raise or lower the signal
How it was run: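 Readout is IL-8 by ELISA, taken 24 h after compounds were added to LPS-stimulated endothelial/PBMC co-cultures. Both increases and decreases relative to DMSO control were scored through bidirectional fitting.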

[9] = BSK_LPS_SRB: Viability Assessment in the BioMAP Diversity Plus: LPS Assay (AID 2283079); settings: primary human HUVEC with PBMC;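 note: total protein by sulforhodamine B absorbance as a cytotoxicity measure; measured one day after compound addition; fitted in both directions against DMSO so loss or gain of signal counts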
How it was run: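 Readout is SRB absorbance at 560 nm (0.1% stain, TCA-fixed parallel cultures) as a total-protein cytotoxicity measure. Cells: primary human umbilical vein endothelium plus peripheral blood mononuclear cells, 24 h after chemical exposure; DMSO served as baseline.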

[10] = read-out: Transforming growth factor beta 1 (TGFb1), TGFB1 (gene 7040); assay: BSK_KF3CT_TGFb1: BioMAP Diversity Plus: KF3CT Assay for Transforming growth factor beta 1 (TGFb1) Biomarker Activity (AID 2283072); settings: primary human keratinocytes with fibroblasts; actives raise or lower the signal
How it was run: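 Human keratinocyte plus foreskin fibroblast primary co-culture, dosed with chemical for 24 h. TGF-b1 quantified by ELISA. Activity fitted bidirectionally against DMSO negative control as baseline.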

Measured: AC50

E-selectin (Homo sapiens), sequence (P16581 whole entry, looked up): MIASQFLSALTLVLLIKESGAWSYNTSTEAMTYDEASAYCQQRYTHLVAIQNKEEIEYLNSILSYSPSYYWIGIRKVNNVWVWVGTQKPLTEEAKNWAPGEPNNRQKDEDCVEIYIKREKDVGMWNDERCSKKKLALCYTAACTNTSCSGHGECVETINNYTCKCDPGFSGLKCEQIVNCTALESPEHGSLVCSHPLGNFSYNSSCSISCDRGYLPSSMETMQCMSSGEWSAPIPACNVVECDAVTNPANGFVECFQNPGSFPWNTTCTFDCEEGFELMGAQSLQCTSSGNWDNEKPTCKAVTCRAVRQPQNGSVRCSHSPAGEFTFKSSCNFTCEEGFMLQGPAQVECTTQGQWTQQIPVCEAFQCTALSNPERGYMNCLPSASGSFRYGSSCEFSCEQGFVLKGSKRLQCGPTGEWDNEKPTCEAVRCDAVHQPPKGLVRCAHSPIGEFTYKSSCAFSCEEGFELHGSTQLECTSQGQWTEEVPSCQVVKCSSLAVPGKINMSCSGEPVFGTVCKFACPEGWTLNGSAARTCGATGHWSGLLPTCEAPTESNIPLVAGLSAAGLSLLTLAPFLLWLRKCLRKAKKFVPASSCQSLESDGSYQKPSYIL

CCCO[Si](OCCC)(OCCC)OCCC
active: [8] 3.97 µM
inactive: [1] | [2] | [3] | [4] | [5] | [6] | [7] | [8] | [9]

OCC(F)(OC(F)(F)C(F)(OC(F)(F)C(F)(F)C(F)(F)F)C(F)(F)F)C(F)(F)F (centres undefined)
inactive: [1] | [3] | [6] | [8] | [9]
active: [2] 5.58 µM and 5.62 µM | [3] 5.14 µM | [4] 5.19 µM and 3.33 µM | [5] 5.49 µM and 3.33 µM | [6] 1.1 µM | [7] 5.03 µM and 3.77 µM

CC1(C)[C@H](C=C(Cl)Cl)[C@H]1C(=O)OCc1cccc(Oc2ccccc2)c1
inactive: all assays above

CC(C)(CO)CO
not listed: [10]
inactive: all other assays above

c1ccc(Sc2ccccc2)cc1
inactive: [6]
active: [1] 30.8 µM | [2] 27.8 µM | [10] 32 µM | [3] 32.8 µM | [4] 32.7 µM | [5] 33.1 µM | [7] 33.1 µM | [8] 20 µM | [9] 32.2 µM

CCOC(=O)C=Cc1ccccc1
inactive: all assays above

O=C(O)C(F)(F)OC(F)(F)C(F)(F)OC(F)(F)C(F)(F)C(F)(F)C(F)(F)F
inactive: [1] | [2] | [3] | [4] | [5] | [6] | [7] | [8] | [9]
active: [6] 48.6 µM | [9] 51 µM

C=C(C)C(=O)OCCC(F)(F)C(F)(F)C(F)(F)C(F)(F)C(F)(F)C(F)(F)C(F)(F)C(F)(F)F
not listed: [10]
inactive: all other assays above

CCCCN(CCO)CCO
inactive: [1] | [2] | [3] | [4] | [5] | [6] | [7] | [8] | [9]
active: [5] 14.9 µM

O=S(=O)(O)C(F)(F)C(F)(F)OC(F)(F)C(F)(F)F
active: [8] 30 µM and 10 µM
not listed: [10]
inactive: all other assays above

CCCCOCCOCCO
inactive: all assays above

CCn1cc(C(=O)O)c(=O)c2ccc(C)nc21
not listed: [10]
inactive: all other assays above

CC(C)CCCC(C)(C)O
not listed: [10]
inactive: all other assays above

C=C(C)C(N)=O
inactive: all assays above

CC/C(=C(\c1ccccc1)c1ccc(OCCN(C)C)cc1)c1ccccc1
active: [1] 8.27 µM and 11.2 µM | [2] 7.86 µM and 9.54 µM | [10] 8.7 µM and 6.05 µM | [3] 5.98 µM and 7.88 µM | [4] 7.84 µM and 8.19 µM | [5] 9.92 µM and 9.67 µM | [6] 7.05 µM and 5.81 µM | [7] 28.3 µM and 14.3 µM | [8] 26.5 µM and 10.8 µM | [9] 9.77 µM and 10.4 µM

O=C(O)C(F)(F)C(F)(F)C(F)(F)C(F)(F)C(F)(F)C(F)(F)C(F)(F)C(F)F
active: [8] 8.81 µM and 17.9 µM
not listed: [10]
inactive: all other assays above

C=C(F)C(=O)OC(C(F)(F)F)C(F)(F)F
not listed: [10]
inactive: all other assays above

C=CC(=O)OCC(CO)(COC(=O)C=C)COC(=O)C=C
active: [1] 0.517 µM | [2] 0.529 µM | [10] 0.415 µM | [3] 5.44 µM | [4] 0.4 µM | [5] 0.685 µM | [6] 0.454 µM | [7] 0.311 µM | [8] 3.97 µM | [9] 0.749 µM

COc1ccccc1NC(=O)CC(C)=O
inactive: all assays above

CC(=O)OCC=C(C)CCC=C(C)CCC=C(C)C
inactive: all assays above

CCOC(=O)CCCCCCCCC(=O)OCC
inactive: all assays above

CC(=O)c1ccc(C)cc1
not listed: [10]
inactive: all other assays above
